High-throughput results as filed in PubChem BioAssay.
FLuc modulator: firefly luciferase modulation, counter-screen for miR-21 project. P08659. purified FLuc, Km substrates, luminescence inhibition. Potency, µM (series often up to 57.5 µM), for inactives: at the highest dose activity change, negative = inhibition, actives largely listed as inhibitors. 360,000 compounds, 6.9% hits. AID 588342;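 also: plate controls were vehicle for no effect and reference inhibitor for full effect; nearly all actives have a fitted effect of over 55% in size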
Target sequence (P08659 whole entry, looked up): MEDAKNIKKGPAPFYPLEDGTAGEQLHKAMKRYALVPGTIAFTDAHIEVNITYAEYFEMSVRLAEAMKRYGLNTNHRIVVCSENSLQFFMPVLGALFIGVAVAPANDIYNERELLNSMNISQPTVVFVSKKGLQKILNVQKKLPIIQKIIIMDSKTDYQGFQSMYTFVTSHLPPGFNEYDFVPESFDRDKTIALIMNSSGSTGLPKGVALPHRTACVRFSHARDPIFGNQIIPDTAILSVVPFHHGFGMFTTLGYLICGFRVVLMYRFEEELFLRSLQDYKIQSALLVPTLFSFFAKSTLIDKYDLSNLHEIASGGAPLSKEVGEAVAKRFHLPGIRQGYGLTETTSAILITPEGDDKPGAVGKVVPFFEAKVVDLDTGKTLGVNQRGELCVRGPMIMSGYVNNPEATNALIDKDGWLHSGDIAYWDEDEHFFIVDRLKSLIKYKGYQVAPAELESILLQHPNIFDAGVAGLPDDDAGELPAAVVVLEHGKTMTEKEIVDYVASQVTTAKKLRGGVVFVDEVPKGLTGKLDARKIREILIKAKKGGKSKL
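Purified P. pyralis luciferase, 10 nM final, with Km-level 10 uM D-luciferin and 10 uM ATP in 50 mM Tris acetate pH 7.5, 10 mM Mg acetate, 0.01% Tween-20, 0.05% BSA; 6-point qHTS titration about 60 µM downward; luminescence read.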
NPC1 promoter act: activates the NPC1 promoter; Huh7 NPC1 promoter luciferase reporter, 24 h; Potency, µM (doses to about 9.22 µM), for inactives: at the highest dose activation, hits mostly activators; 320,000 compounds, 2.4% hits; also: % of control where 0% means no effect; nearly all actives have a fitted effect of over 60% in size
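Huh7 reporter cells (NPC1 promoter driving luciferase) are dosed with compound for 24 h at 37 °C, 5% CO2; luciferase detection reagent is then added and luminescence measured after 10 min at ambient temperature.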
KinaseGlo FLuc: Kinase-Glo luciferase inhibition (counter-screen) | Q27757 | Kinase-Glo luciferase, ATP luminescence, 8 min | Potency, µM (titrated, usually from 38.3 µM), for inactives: at the highest dose activity change, negative = inhibition, usual class: inhibitors | 200,000 compounds, 0.28% hits | AID 1379; also: % is scaled to controls: 0 for no effect and ±100 for the full control effect; nearly all actives have a fitted effect of over 60% in size
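Compounds were added to a substrate mix at pH 7.2 (50 mM imidazole, 10 uM ATP, within the enzyme's linear range), followed by Kinase-Glo detection reagent; luminescence was measured after 8 minutes at ambient temperature.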
SMN2 splice up: enhancers of SMN2 splice variant expression; Potency, µM (titrated, usually from 46.1 µM), inactives show top-dose activity change, positive = activation, hits mostly activators; 210,000 compounds, 2.8% hits; HEK293 SMN2-luciferase splicing reporter, luminescence, 30-36 h; also: % of control where 0% means no effect; nearly all actives have a fitted effect of over 55% in size
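HEK293 cells carry an SMN2 […]–luciferase reporter in which exon 7 inclusion puts luciferase in frame. Cells were plated 10-12 h before compound addition, then incubated 30-36 h at 37C. ONE-Glo luminescence was read; sodium butyrate at 4.5 mM final served as control.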
Rab9 promoter act: activates the Rab9 promoter; 320,000 compounds, 2.8% hits; Huh7 Rab9 promoter-luciferase reporter, luminescence, 24 h; Potency, µM (titrated, usually from 9.22 µM), for the others: top-dose activation, negative = inhibition, usual class: activators; also: % of control where 0% means no effect; nearly all actives have a fitted effect of over 60% in size
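Promoter activation is measured as luciferase luminescence in Huh7 cells stably transfected with a Rab9 promoter–luciferase construct, following 24 h compound exposure at 37 °C and 10 min reagent incubation at ambient temperature.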
ELG1 genotoxic: inducers of genotoxicity in HEK293T ELG1-luciferase cells; HEK293T ELG1-luciferase reporter, luminescence, 16 h; Potency, µM (titrated, usually from 46 µM), inactives show at the highest dose activity change, positive = activation, hits mostly activators; 330,000 compounds, 1.3% hits; also: % of control where 0% means no effect; nearly all actives have a fitted effect of over 60% in size
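ELG1-luciferase HEK293T cells, 2,000/well; compound pinned in; 16 hr, 37 °C, 5% CO2; ONE-Glo, 30 min RT; luminescence on CCD imager.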
Active calls of the source: *; ? = inconclusive; · = no result shown; [ ] = dose if it differs, or a comment. A selection: hits, their analogues and other compounds. The true share with any hit is near 7.3%. Calls follow the shape of the dose curve; as a rule, active = well fitted curve in the direction sought with a large enough effect; inconclusive = small, poorly fitted or top-dose-only effect, or another doubt; inactive = no such curve, though single readings can be large; an effect the other way counts as inactive or inconclusive. Potency is read from the fitted curve at half-maximal effect.

SMILES	FLuc modulator	NPC1 promoter act	KinaseGlo FLuc	SMN2 splice up	Rab9 promoter act	ELG1 genotoxic
CCOc1cccc(/C=N/N=C/c2cccc(OCC)c2O)c1O	-11%	14%	·	·	12%	3%
Cc1cccc(OCC2=NS(=O)(=O)c3ccccc3N2)c1	19µM*	28%	-1%	16%	27%	15%
CC[C@]12c3[nH]c4cc(CCC(=O)N(C)C)ccc4c3CCN1C(=O)[C@@H](CC(=O)NCCC1=CCCCC1)C[C@@H]2C(=O)N1CCN(C(=O)C2CC2)CC1	·	·	·	·	·	11%
O=C(N/N=C/c1cccs1)c1cc(-c2cccc3ccccc23)n[nH]1	19µM*	1%	4%	?	26%	15%
CC(=O)Nc1ccccc1C(=O)C(=O)Nc1cccc(C(=O)NC2CC2)c1	-11%	?	5%	0%[1.84 µM]	2.8µM*	13%
CNc1oc(/C=C/c2cccc(OC)c2)nc1C#N	15µM*	3%	·	·	0%	21µM*
Cc1cccc(NC(=O)c2ccc(S(=O)(=O)N(C)C)cc2)n1	-11%	22%	-2%	-2%	18%	?
CN1CCN(C(=O)c2ccccc2-c2nc(-c3ccccc3)no2)CC1	?	10%	1%	-6%	14%	18%
O=C(/C=C/NNC(=O)c1ccccc1O)c1ccccc1	19µM*	18%	·	·	14%	4%
Cc1ccccc1NC(=O)Cn1cnc2c(oc3nc4c(cc32)COC(C)(C)C4)c1=O	-16%	-2%	-2%	22%	-2%	5%
CC1CCN(C(=O)Cn2nnc(-c3cccs3)n2)CC1	?	3.5µM*	4%	·	2.2µM*	?
N/C(=N\OC(=O)COc1ccccc1Cl)c1ccccn1	4.8µM*	3.2µM*	-9%	13µM*	2.5µM*	9.2µM*
O=C(Nc1nc(=S)ss1)c1ccc(Cl)cc1Cl	15µM*	?	-3%	?	?	1%
COc1ccc(OC)c(NC(=O)Cn2c(-c3ccc(Cl)cc3)noc2=O)c1	10%	3%	·	·	6%	0%
O=C(Nc1ccc2c(c1)OCCO2)c1cccc(S(=O)(=O)N2CCOCC2)c1	?	?	2%	?	4.5µM*	?
Cc1ccccc1C(=O)NNC(=O)c1ccc(F)cc1	-15%	2%	-9%	3%	20%	13%
CCN1CCN(Cc2ccc(NC(=O)Nc3ccccc3Cl)cc2)CC1	6.7µM*	4µM*	2%	?	3.5µM*	18µM*
O=C(CNC(=O)c1ccc(Cl)cc1Cl)OCC(=O)N1CCCC1	3%	1%	·	·	-5%	-1%
O=C(Nc1ccc(N2CCCC2)c(Cl)c1)c1cccnc1	12µM*	3.2µM*	-1%	16µM*	2.8µM*	5%
Cc1ccc(-c2cc(C(=O)NCCc3ccc(S(N)(=O)=O)cc3)c3ccccc3n2)cc1	6µM*	4%	-7%	-2%	14%	-9%
O=C(NN1C(=O)/C(=C/C=C/c2ccccc2)SC1=S)c1ccncc1	13µM*	-7%	7%	-20%	3%	-5%
CCOc1cc(CNc2ccc3cn[nH]c3c2)ccc1OC	-1%	1%	2%	6%	16%	-5%
COc1ccc(C2=NS(=O)(=O)N(C)C(C(=O)Nc3ccc(C)cc3)=C2)cc1	-16%	0%	·	·	1%	-1%
CN(C)/N=C1\CCS(=O)(=O)c2sccc21	4%	-3%	0%	-2%	-4%	0%
O=C(Nc1cccc([N+](=O)[O-])c1)NC1CCCCCCC1	12µM*	2.8µM*	·	·	2.5µM*	-11%
SMILES	FLuc modulator	NPC1 promoter act	KinaseGlo FLuc	SMN2 splice up	Rab9 promoter act	ELG1 genotoxic
CCN(CC)c1ccc(C=C2C(=O)OC(c3ccccc3)OC2=O)cc1 (stereo not drawn)	12µM*	-2%	-1%	-3%	-1%	-9%
Cc1cccc(NC(=O)c2ccc(Cl)nc2)n1	-8%	10%	·	·	12%	18%
CCCCCN1C=CC(=C2C(=O)c3ccccc3C2=O)C=C1	0.067µM*	0.13µM*	2.8µM*	-100%	0.016µM*	-13%
Cc1ccc(C(C(=O)NC2CCCCC2)N2CCOCC2)cc1 (stereo not drawn)	2%	-1%	-2%	14%	0%	1%
CCC(=O)N1CCCc2cc(S(=O)(=O)N3CCN(c4ccccc4F)CC3)ccc21	0%	-10%	1%	-63%	-13%	0%
O=C(NNC(=O)c1cccc(-n2cnnn2)c1)c1ccccc1	1%	-2%	-3%	-3%	-1%	15%
